The supplement of paper PMC10849652
Of roughly 7,900 targets only a part is listed; those with a hit were picked by preference. About 0.6% of all pairs of compound and target were hits.

Experiments:
Assay in all cases: log2 fold change, soluble protein after heating vs DMSO (PISA); higher = thermal stabilisation; K562 cells, 10 uM, 30 min; active = over 0.2 and 3.5 SD of the protein, either way, in both replicates (recomputed)
[1] = compound: NC(=O)Nc1cc(-c2cccc(F)c2)sc1C(=O)N[C@H]1CCCNC1
How it was run: (§1)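 Soluble protein was defined as the supernatant after 21,000xg for 90 min. It came from K562 cells at 2×10^6 cells/mL given 10 μM compound for 30 min, heated in aliquots for 3 min across 48°C-58°C, pooled, and extracted in PBS with 0.5% NP-40 at 4°C, and was quantified by TMTpro 16plex LC-MS/MS with equalised channel sums. Thermal stability against control samples, from duplicates, is reported as log2 fold change.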

[2] = compound: NC(=O)c1cnc(N[C@@H]2CCCC[C@@H]2N)nc1Nc1cccc(-n2nccn2)c1
How it was run: as §1

[3] = compound: NC1(c2ccc(-c3nc4ccn5c(=O)[nH]nc5c4cc3-c3ccccc3)cc2)CCC1
How it was run: as §1

[4] = compound: NCC(=O)Nc1ccc(-n2nc(C(F)(F)F)cc2-c2ccc3c(ccc4ccccc43)c2)cc1
How it was run: as §1

entinostat = compound: Nc1ccccc1NC(=O)c1ccc(CNC(=O)OCc2cccnc2)cc1 [entinostat]
How it was run: as §1

vorinostat = compound: O=C(CCCCCCC(=O)Nc1ccccc1)NO [vorinostat]
How it was run: as §1

citarinostat = compound: O=C(CCCCCCNC(=O)c1cnc(N(c2ccccc2)c2ccccc2Cl)nc1)NO [citarinostat]
How it was run: as §1

silmitasertib = compound: O=C(O)c1ccc2c(c1)nc(Nc1cccc(Cl)c1)c1ccncc12 [silmitasertib]
How it was run: as §1

[5] = compound: O=C1NC(=O)C(c2cnc3ccccn23)=C1c1cn2c3c(cc(F)cc13)CN(C(=O)N1CCCCC1)CC2
How it was run: as §1

[6] = compound: c1cc(OCCN2CCCCC2)cc(-c2n[nH]c3ccc(-c4nnc[nH]4)cc23)c1
How it was run: as §1

entospletinib = compound: c1cn2cc(-c3ccc4cn[nH]c4c3)nc(Nc3ccc(N4CCOCC4)cc3)c2n1 [entospletinib]
How it was run: as §1

Measured: log2 fold change

QKI (UniProt Q96PU8)
inactive: [1] -0.057 | [2] -0.137 | [3] -0.086 | [4] -0.084 | entinostat 0.006 | vorinostat 0.06 | citarinostat 0.026 | silmitasertib -0.012 | [5] -0.071 | [6] 0.064 | entospletinib 0.065

PTDSS1 (UniProt P48651)
inactive: [1] 0.043 | [2] -0.045 | [3] 0.022 | [4] -0.007 | entinostat -0.058 | vorinostat 0.199 | citarinostat -0.051 | silmitasertib 0.091 | [5] 0.184 | [6] -0.06 | entospletinib 0.147

PPIL2 (UniProt Q13356)
inactive: [1] -0.069 | [2] -0.058 | [3] -0.077 | [4] -0.1 | entinostat 0.059 | vorinostat 0.063 | citarinostat 0.065 | silmitasertib 0.083 | [5] -0.07 | [6] -0.014 | entospletinib -0.027

PC (UniProt P11498)
inactive: [1] -0.025 | [2] 0.027 | [3] -0.084 | [4] 0.004 | entinostat -0.003 | vorinostat -0.044 | citarinostat 0.053 | silmitasertib -0.122 | [5] -0.099 | [6] 0.112 | entospletinib 0.002

PPP2R5E (UniProt Q16537)
Sequence of UniProt Q16537 (Q16537 whole entry, looked up): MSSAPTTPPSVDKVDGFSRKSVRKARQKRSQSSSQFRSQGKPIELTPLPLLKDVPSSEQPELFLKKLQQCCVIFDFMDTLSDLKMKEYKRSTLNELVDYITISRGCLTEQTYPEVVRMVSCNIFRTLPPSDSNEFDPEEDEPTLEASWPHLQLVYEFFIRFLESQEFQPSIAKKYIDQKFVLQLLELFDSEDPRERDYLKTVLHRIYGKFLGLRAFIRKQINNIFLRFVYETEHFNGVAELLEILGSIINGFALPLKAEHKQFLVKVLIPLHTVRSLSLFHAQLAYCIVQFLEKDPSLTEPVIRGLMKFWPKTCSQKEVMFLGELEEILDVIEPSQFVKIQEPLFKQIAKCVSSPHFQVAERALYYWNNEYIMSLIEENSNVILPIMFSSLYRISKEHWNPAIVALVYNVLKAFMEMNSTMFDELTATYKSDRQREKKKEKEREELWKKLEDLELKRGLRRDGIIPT
inactive: [1] 0.015 | [2] -0.039 | [3] -0.078 | [4] -0.09 | entinostat -0.021 | vorinostat 0.118 | citarinostat 0.058 | silmitasertib -0.014 | [5] -0.016 | [6] 0.163 | entospletinib -0.078

PDPK1 (UniProt O15530)
inactive: [2] -0.111 | [4] -0.061 | entinostat 0.034 | vorinostat 0.108 | citarinostat 0.038 | silmitasertib -0.04 | [5] 0.004 | [6] -0.019 | entospletinib -0.037
active: [1] 0.238 | [3] -0.314

PCBP2 isoform 3 (UniProt Q15366)
Sequence of UniProt Q15366 (Q15366 whole entry, looked up): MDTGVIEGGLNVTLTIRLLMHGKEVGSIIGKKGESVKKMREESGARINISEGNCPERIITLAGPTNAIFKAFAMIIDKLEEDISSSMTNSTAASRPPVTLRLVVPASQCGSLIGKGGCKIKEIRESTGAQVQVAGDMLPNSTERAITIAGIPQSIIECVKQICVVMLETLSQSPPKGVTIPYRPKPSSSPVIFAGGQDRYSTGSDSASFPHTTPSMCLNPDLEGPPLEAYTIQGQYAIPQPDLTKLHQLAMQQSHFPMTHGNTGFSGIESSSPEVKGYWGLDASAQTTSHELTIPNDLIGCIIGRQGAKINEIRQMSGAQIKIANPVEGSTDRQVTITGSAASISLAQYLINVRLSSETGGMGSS
inactive: [1] 0.001 | [2] -0.074 | [3] -0.102 | [4] -0.088 | entinostat 0.062 | vorinostat 0.099 | citarinostat 0.104 | silmitasertib 0.019 | [5] -0.015 | [6] -0.023 | entospletinib 0.009

PTPN12 (UniProt Q05209)
Sequence of UniProt Q05209 (Q05209 whole entry, looked up): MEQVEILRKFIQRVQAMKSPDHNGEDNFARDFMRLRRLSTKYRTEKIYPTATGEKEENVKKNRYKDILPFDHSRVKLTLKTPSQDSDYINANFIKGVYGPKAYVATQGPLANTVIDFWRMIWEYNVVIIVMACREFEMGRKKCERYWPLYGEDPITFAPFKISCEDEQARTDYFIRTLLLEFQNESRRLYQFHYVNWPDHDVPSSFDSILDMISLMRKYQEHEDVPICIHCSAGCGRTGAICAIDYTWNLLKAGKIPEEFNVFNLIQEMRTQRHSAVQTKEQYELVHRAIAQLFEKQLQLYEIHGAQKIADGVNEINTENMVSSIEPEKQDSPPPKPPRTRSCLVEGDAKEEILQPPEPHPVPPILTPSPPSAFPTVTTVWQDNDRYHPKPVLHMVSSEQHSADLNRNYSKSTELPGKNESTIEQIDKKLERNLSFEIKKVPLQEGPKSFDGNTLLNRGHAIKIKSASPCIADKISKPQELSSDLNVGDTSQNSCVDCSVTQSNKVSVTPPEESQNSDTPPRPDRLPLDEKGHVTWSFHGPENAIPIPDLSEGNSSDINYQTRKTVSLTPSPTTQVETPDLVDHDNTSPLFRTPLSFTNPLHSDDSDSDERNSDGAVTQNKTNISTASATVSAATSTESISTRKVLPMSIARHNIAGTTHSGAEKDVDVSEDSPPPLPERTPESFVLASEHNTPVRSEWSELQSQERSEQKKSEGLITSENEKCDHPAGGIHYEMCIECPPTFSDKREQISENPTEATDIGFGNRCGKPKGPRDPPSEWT
inactive: [1] 0.037 | [2] -0.023 | [3] -0.1 | [4] -0.012 | entinostat 0.038 | vorinostat -0.01 | citarinostat 0.019 | silmitasertib 0.163 | [5] 0.014 | [6] -0.015 | entospletinib -0.041

PCBP2 (UniProt F8VRH0)
inactive: [1] 0.187 | [2] -0.017 | [3] -0.175 | [4] 0.013 | entinostat 0.051 | vorinostat 0.247 | citarinostat 0.006 | silmitasertib -0.105 | [5] 0.144 | [6] -0.01 | entospletinib -0.004

POP1 (UniProt Q99575)
inactive: [1] 0.072 | [2] 0.025 | [3] 0.03 | [4] 0.045 | entinostat -0.019 | vorinostat -0.013 | citarinostat -0.003 | silmitasertib -0.011 | [5] 0.038 | [6] -0.128 | entospletinib 0.027

POGLUT1 (UniProt Q8NBL1)
inactive: [1] -0.043 | [2] -0.057 | [3] -0.008 | [4] -0.102 | entinostat -0.01 | vorinostat 0.112 | citarinostat -0.058 | silmitasertib 0 | [5] 0.019 | [6] -0.05 | entospletinib 0.06

PIP4K2A (UniProt P48426)
Sequence of UniProt P48426 (P48426 whole entry, looked up): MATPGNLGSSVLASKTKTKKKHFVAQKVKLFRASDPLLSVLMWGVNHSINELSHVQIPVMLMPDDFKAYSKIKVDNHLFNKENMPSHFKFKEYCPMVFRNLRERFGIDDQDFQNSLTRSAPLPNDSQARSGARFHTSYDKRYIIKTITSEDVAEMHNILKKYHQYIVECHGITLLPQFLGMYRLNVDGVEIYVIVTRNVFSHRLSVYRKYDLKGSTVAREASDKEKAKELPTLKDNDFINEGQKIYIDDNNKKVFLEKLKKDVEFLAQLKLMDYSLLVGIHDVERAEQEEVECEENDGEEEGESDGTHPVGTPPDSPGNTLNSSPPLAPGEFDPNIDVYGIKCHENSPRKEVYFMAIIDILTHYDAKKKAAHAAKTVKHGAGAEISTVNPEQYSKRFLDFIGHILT
inactive: [1] -0.026 | [2] 0.013 | [3] -0.086 | [4] 0.113 | entinostat 0.026 | vorinostat -0.037 | citarinostat 0.004 | silmitasertib 0.259 | [5] 0.057 | [6] -0.057 | entospletinib -0.049

PSMD11 (UniProt O00231)
Sequence of UniProt O00231 (O00231 whole entry, looked up): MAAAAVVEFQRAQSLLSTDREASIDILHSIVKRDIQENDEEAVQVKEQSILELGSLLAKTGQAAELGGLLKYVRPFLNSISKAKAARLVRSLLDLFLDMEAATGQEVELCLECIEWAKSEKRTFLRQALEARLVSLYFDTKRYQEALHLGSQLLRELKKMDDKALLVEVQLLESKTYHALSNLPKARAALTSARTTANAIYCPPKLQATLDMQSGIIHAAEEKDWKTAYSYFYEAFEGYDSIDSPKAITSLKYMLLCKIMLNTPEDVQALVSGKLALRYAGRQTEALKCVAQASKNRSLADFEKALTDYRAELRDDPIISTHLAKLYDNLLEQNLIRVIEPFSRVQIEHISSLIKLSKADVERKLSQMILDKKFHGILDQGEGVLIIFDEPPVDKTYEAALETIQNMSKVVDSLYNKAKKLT
inactive: [1] 0.048 | [2] 0.04 | [3] -0.016 | [4] 0.061 | entinostat -0.012 | vorinostat 0.027 | citarinostat -0.001 | silmitasertib -0.028 | [5] 0.071 | [6] -0.092 | entospletinib 0.017

PRPF40A (UniProt O75400)
inactive: [1] -0.014 | [2] -0.001 | [3] 0 | [4] -0.062 | entinostat 0.114 | vorinostat 0.048 | citarinostat 0.079 | silmitasertib -0.038 | [5] 0.003 | [6] -0.067 | entospletinib 0.057

PYGL (UniProt P06737)
inactive: [1] 0.135 | [2] 0.012 | [3] -0.023 | [4] 0.016 | entinostat 0.028 | vorinostat 0.01 | citarinostat 0.039 | silmitasertib 0.034 | [5] -0.043 | [6] -0.041 | entospletinib -0.088

PELO (UniProt Q9BRX2)
inactive: [1] -0.028 | [2] -0.089 | [3] -0.098 | [4] -0.174 | entinostat 0.058 | vorinostat 0.064 | citarinostat 0.009 | silmitasertib 0.054 | [5] 0.063 | [6] -0.057 | entospletinib 0.05

PGK2 (UniProt P07205)
Sequence of UniProt P07205 (P07205 whole entry, looked up): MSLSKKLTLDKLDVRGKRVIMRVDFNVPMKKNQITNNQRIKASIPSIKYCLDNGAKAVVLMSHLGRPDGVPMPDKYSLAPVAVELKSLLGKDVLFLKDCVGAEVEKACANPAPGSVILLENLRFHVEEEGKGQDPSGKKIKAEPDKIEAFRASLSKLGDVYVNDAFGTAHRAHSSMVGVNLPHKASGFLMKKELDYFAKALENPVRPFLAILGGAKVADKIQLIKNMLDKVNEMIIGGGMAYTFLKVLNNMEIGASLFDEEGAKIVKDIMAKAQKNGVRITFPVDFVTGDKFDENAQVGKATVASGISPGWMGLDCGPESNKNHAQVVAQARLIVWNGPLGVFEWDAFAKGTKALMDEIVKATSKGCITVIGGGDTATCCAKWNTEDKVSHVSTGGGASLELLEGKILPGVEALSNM
active: [5] -0.532
inactive: [1] -0.056 | [2] -0.032 | [3] -0.038 | [4] -0.134 | entinostat 0.021 | vorinostat -0.056 | citarinostat -0.121 | silmitasertib 0.172 | [6] -0.012 | entospletinib -0.035

PEX16 isoform 2 (UniProt Q9Y5Y5)
Sequence of UniProt Q9Y5Y5 (Q9Y5Y5 whole entry, looked up): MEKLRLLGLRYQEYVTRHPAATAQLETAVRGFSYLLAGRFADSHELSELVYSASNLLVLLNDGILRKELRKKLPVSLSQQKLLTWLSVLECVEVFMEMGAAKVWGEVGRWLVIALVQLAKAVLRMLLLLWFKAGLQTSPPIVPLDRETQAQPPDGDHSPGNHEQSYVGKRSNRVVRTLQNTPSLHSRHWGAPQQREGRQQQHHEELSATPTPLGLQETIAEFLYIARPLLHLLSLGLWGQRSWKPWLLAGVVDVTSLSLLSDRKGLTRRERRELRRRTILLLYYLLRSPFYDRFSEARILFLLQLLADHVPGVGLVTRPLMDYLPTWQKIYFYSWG
inactive: [1] 0.061 | [2] -0.052 | [3] -0.171 | [4] -0.031 | entinostat 0.022 | vorinostat 0.115 | citarinostat 0.081 | silmitasertib -0.025 | [5] 0.033 | [6] -0.051 | entospletinib -0.081

PIP4P2 (UniProt Q8N4L2)
Sequence of UniProt Q8N4L2 (Q8N4L2 whole entry, looked up): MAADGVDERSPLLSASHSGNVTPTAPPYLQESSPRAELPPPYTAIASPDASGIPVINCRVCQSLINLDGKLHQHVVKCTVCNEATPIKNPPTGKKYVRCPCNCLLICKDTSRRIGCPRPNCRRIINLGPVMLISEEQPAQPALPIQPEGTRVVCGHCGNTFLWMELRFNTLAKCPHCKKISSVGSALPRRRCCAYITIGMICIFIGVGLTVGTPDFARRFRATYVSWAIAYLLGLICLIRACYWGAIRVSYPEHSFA
inactive: [1] 0.02 | [2] -0.152 | [4] -0.024 | entinostat 0.007 | vorinostat 0.042 | citarinostat -0.02 | silmitasertib 0.074 | [5] 0.082 | [6] 0.051 | entospletinib 0.115
active: [3] -0.373

PLBD1 (UniProt Q6P4A8)
Sequence of UniProt Q6P4A8 (Q6P4A8 whole entry, looked up): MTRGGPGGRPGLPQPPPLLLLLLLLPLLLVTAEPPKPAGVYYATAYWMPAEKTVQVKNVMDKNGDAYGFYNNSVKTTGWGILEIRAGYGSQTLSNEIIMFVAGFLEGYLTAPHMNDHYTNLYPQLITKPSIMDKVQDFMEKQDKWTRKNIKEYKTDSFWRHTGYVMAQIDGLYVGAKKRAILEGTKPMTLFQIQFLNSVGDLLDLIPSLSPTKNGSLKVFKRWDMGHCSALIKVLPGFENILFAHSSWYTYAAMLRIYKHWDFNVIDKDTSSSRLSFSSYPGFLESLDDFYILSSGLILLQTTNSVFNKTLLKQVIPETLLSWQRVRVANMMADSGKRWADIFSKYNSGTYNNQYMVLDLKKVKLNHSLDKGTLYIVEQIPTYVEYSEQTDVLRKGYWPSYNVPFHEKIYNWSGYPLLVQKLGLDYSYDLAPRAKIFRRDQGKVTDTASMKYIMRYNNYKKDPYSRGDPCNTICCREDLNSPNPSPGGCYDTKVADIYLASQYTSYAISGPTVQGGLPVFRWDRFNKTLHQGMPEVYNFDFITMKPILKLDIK
inactive: [1] 0.008 | [2] -0.061 | [3] -0.076 | [4] -0.039 | entinostat 0.008 | vorinostat -0.038 | citarinostat -0.018 | silmitasertib 0.003 | [5] -0.027 | [6] 0.409 | entospletinib 0.011

PRKAB2 (UniProt O43741)
inactive: [1] 0.204 | [2] 0.248 | [3] -0.077 | [4] 0.162 | entinostat 0.186 | vorinostat 0.099 | citarinostat -0.1 | silmitasertib 0.031 | [5] 0.121 | [6] -0.47 | entospletinib -0.12

PIP4K2B (UniProt P78356)
inactive: [1] 0.06 | [2] 0.083 | [3] -0.053 | [4] 0.118 | entinostat 0.096 | vorinostat 0.053 | citarinostat -0.009 | silmitasertib 0.202 | [5] 0.044 | [6] 0.069 | entospletinib -0.04

PLIN2 (UniProt Q99541)
Sequence of UniProt Q99541 (Q99541 whole entry, looked up): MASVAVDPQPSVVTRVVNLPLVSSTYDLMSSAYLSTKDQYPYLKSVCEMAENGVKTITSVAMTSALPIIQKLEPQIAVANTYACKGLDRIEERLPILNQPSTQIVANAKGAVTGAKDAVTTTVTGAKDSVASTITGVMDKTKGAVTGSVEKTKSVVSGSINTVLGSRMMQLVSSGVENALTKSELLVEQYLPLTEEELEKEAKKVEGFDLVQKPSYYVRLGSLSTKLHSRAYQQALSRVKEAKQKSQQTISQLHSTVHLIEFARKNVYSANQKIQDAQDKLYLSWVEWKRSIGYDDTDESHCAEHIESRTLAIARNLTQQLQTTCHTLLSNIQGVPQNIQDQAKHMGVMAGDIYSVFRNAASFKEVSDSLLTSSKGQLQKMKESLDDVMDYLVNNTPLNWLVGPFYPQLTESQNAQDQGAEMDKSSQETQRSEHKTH
inactive: [1] 0.019 | [2] -0.194 | [3] -0.353 | [4] -0.059 | entinostat 0.077 | vorinostat 0.203 | citarinostat 0.027 | silmitasertib 0.035 | [5] -0.046 | [6] -0.044 | entospletinib 0.043

PGGT1B (UniProt P53609)
inactive: [1] -0.048 | [2] -0.014 | [3] -0.062 | [4] -0.021 | entinostat -0.047 | vorinostat -0.046 | citarinostat 0.038 | silmitasertib 0.021 | [5] 0.02 | [6] -0.042 | entospletinib -0.037

PRKAR2B (UniProt P31323)
inactive: [2] -0.152 | [3] -0.223 | [4] 0.016 | entinostat 0.027 | vorinostat 0.112 | citarinostat 0.078 | silmitasertib 0.008 | [5] -0.003 | [6] -0.013 | entospletinib -0.166
active: [1] -0.964

PECAM1 (UniProt P16284)
inactive: [1] 0.005 | [2] 0.092 | [3] 0.034 | [4] 0.053 | entinostat -0.13 | vorinostat -0.057 | citarinostat 0.033 | silmitasertib -0.039 | [5] -0.064 | [6] -0.023 | entospletinib -0.071

PRKAG1 isoform 3 (UniProt P54619)
inactive: [1] -0.105 | [2] -0.033 | [3] -0.069 | [4] -0.045 | entinostat 0.017 | vorinostat 0.071 | citarinostat 0.04 | silmitasertib 0.016 | [5] -0.042 | [6] -0.091 | entospletinib -0.018

PISD (UniProt Q9UG56)
Sequence of UniProt Q9UG56 (Q9UG56 whole entry, looked up): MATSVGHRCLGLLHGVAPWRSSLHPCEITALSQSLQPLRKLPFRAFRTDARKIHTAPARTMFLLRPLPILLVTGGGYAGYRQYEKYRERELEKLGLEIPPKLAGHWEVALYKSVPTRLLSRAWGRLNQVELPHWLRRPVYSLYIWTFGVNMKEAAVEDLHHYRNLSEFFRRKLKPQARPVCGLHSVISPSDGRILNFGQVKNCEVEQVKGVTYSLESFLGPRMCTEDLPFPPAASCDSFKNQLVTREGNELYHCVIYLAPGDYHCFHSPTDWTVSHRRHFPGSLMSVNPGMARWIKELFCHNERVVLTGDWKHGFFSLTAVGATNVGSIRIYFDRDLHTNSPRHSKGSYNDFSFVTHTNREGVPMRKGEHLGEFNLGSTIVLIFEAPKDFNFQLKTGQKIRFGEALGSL
inactive: [1] 0.023 | [2] 0.019 | [3] -0.009 | [4] 0.045 | entinostat -0.047 | vorinostat 0.069 | citarinostat 0.035 | silmitasertib -0.019 | [5] -0.097 | [6] -0.006 | entospletinib -0.009
